Inconclusive results are not listed. Where a call stands in place of a potency, no number is given. Active and inactive are the calls of the source. Calls come from the whole dose curve; as a rule, active = well fitted cell-killing curve with a large enough effect in the repeat runs; inconclusive = weak or mixed curves, or effect the other way; inactive = flat fitted curve, though single readings scatter.
Tests used:
[1] = cAMP Responsive Elements (CRE) small molecule antagonists, cell-based qHTS assay: qHTS cell viability counter screen (AID 2060913); note: nearly all actives have a fitted effect of over 40% in size
How it was run: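 Steps: cells plated and held 18 hrs at 37 C/5% CO2; compounds and NKH477 (0.25 uM final) added; 3 hrs incubation; reporter substrate read; CellTiter-Glo added to measure cytotoxicity by luminescence.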

[2] = cAMP Responsive Elements (CRE) small molecule agonists, cell-based qHTS assay: qHTS cell viability counter screen (AID 2060914); note: potency is the fitted concentration of half-maximal effect;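 note: viability read after 3 h of compound exposure; nearly all actives have a fitted effect of over 50% in size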
How it was run: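 Cells are seeded and incubated 18 h, treated with compounds in DMSO for 3 h, read for the bla reporter, then given CellTiter-Glo; luminescence is measured after 30 min at room temperature.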

| SMILES | Potency [1] | Potency [2] |
| --- | --- | --- |
| O=[N+]([O-])C(CO)(CO)CO | inactive | inactive |
| O=C(O)[C@@H]1[C@H]2C[C@H]3c4[nH]c5ccccc5c4CCN3C[C@@H]2CC[C@@H]1O | inactive | inactive |
| COc1cc(NS(=O)(=O)c2ccc(N)cc2)nc(OC)n1 | inactive | inactive |
| CN(C)CC/C=C1\c2ccccc2COc2ccccc21 | inactive | inactive |
| C/C=C/c1ccc(O)c(OC)c1 | inactive | inactive |
| O=C1C(c2[nH]c3ccc(S(=O)(=O)O)cc3c2O)=Nc2ccc(S(=O)(=O)O)cc21 | inactive | inactive |
| O=Cc1ccccc1C=O | inactive | inactive |
| CCc1cccc(CC)c1N(COC)C(=O)CS(=O)(=O)O | inactive | inactive |
| Cc1ccc(C(C)C)c(O)c1 | inactive | inactive |
| Cc1ccccc1C(=O)N1CC/C(=N\OS(=O)(=O)O)c2ccc(Cl)cc21 | inactive | inactive |
| Cc1ncc(COP(=O)(O)O)c(C=O)c1O | inactive | inactive |
| NCC1CCCC(CN)C1 (stereo not given) | inactive | inactive |
| N[C@@H](Cc1cc(I)c(O)c(I)c1)C(=O)O | inactive | inactive |
| CN(C)C(=O)COC(=O)Cc1ccc(OC(=O)c2ccc(N=C(N)N)cc2)cc1 | inactive | inactive |
| Cn1c(N)c(N=O)c(=O)n(C)c1=O | inactive | inactive |
| COC(=O)c1cccc(C(=O)OC)c1 | inactive | inactive |
| CC1=C(CC=O)C(C)(C)CCC1 | inactive | inactive |
| CCCC(C)CCC(C)=O (stereo not given) | inactive | inactive |
| CC(=O)Nc1ccccc1 | inactive | inactive |
| CC1(C)CC(N)CC(C)(CN)C1 (stereo not given) | inactive | inactive |
| O=[N+]([O-])c1cc[n+]([O-])cc1 | inactive | inactive |
| CC(=O)SC[C@@H](Cc1ccccc1)C(=O)NCC(=O)OCc1ccccc1 | inactive | inactive |
| COc1ccc(-c2coc3cc(O)cc(O)c3c2=O)cc1 | inactive | inactive |
| C=CC(C)(CCC=C(C)C)OC(C)=O (stereo not given) | inactive | inactive |
| NC(=O)NC(N)=O | inactive | inactive |
| Nc1ncn([C@@H]2O[C@H](CO)[C@@H](O)[C@H]2O)c(=O)n1 | inactive | inactive |
| CCCOc1ccc2nc(NC(=O)OC)[nH]c2c1 | inactive | inactive |
| C/C=C/C=C/C(=O)O | inactive | inactive |

| SMILES | Potency [1] | Potency [2] |
| --- | --- | --- |
| CCOC(=O)c1ccc(I)cc1 | inactive | inactive |
| O=C1CC[C@H](C(=O)N2CCCCC2)N1 | inactive | inactive |
| COc1cc(C)ccc1O | inactive | inactive |
| NCCCC(O)(P(=O)(O)O)P(=O)(O)O | inactive | inactive |
| CCC(C)(CCC(C)C)C(=O)O (stereo not given) | inactive | inactive |
| O=C(O)Cn1c(=O)n(Cc2ccc(Br)cc2F)c(=O)c2ccc(Cl)cc21 | inactive | inactive |
| C=CCCC=C | inactive | inactive |
| Cc1c(C)c2c(c(C)c1OC(=O)CCC(=O)OCCO)CC[C@@](C)(CCC[C@H](C)CCC[C@H](C)CCCC(C)C)O2 | inactive | 26.6 µM (active) |
| CC/C=C\C/C=C\C/C=C\CCCCCCCC(=O)O | inactive | inactive |
| C=C[C@H]1CN2CC[C@H]1C[C@H]2[C@H](O)c1ccnc2ccc(OC)cc12 | inactive | inactive |
| c1ccc2sc(SN3CCOCC3)nc2c1 | inactive | inactive |
| COc1ccc(S(=O)(=O)Nc2nnc(CC(C)C)s2)cc1 | inactive | inactive |
| O=C(/C=C/c1ccc(O)c(O)c1)O[C@@H](C(=O)O)[C@@H](OC(=O)/C=C/c1ccc(O)c(O)c1)C(=O)O | inactive | inactive |
| O=C(Cl)c1ccccc1[N+](=O)[O-] | inactive | inactive |
| NC(=O)NO | inactive | inactive |
| Cc1ccc(S)cc1 | inactive | inactive |
| O=C(O)c1cccc(C(=O)O)n1 | inactive | inactive |
| NC(=O)Cc1cccc2ccccc12 | inactive | inactive |
| C=C(C)C(=O)OCC | inactive | inactive |
| COc1ccc(COC(C)=O)cc1 | inactive | inactive |
| CN(C)C(C)(C)CO | inactive | inactive |
| O=C(O)Cc1ccc(-c2ccccc2)cc1 | inactive | inactive |
| O=Cc1ccccc1[N+](=O)[O-] | inactive | inactive |
| COC(=O)C(C)Oc1ccc(Oc2ncc(C(F)(F)F)cc2Cl)cc1 (stereo not given) | inactive | inactive |
| CC[N+](CC)(CC(=O)Nc1c(C)cccc1C)Cc1ccccc1 | inactive | inactive |
| COc1ccccc1O | inactive | inactive |
| CC(C)C[C@H](NC(=O)CNC(=O)[C@H](Cc1ccc(O)cc1)NC(=O)[C@H](CO)NC(=O)[C@H](Cc1c[nH]c2ccccc12)NC(=O)[C@H](Cc1cnc[nH]1)NC(=O)[C@@H]1CCC(=O)N1)C(=O)N[C@@H](CCCN=C(N)N)C(=O)N1CCC[C@H]1C(=O)NCC(N)=O (stereo in doubt) | inactive | inactive |

Reference: PubChem BioAssay (Tox21)
